Assay outcomes as filed in PubChem.
FMDV inh: antivirals against foot and mouth disease virus; FMDV antiviral cell-based qHTS; Potency, µM (doses to about 57.9 µM), without a hit: at the top dose activity change, negative = inhibition, hits mostly inhibitors; actives 1.2% (n = 410,000); calls by dose curve; tested in HEK293T cells; note: read-out not given here; potency is the fitted concentration of half-maximal effect; % is set by controls: 0 for no effect and ±100 for the full control effect; nearly all actives have a fitted effect of over 45% in size
Shiga inhibitor: inhibitors of Shiga toxin in Vero cells | actives 9.2% (n = 290,000) | inhibition, % at 38.7 µM | AID 2315 | Vero cells, Shiga toxin protein synthesis inhibition reporter; in the data active = inhibition mostly above about 28%, no sharp cut-off; inactive = mostly below about 43%; note: 0% is about no effect
CHX counter-1: affects cycloheximide protein synthesis inhibition readout, counter-screen; cell reporter, cycloheximide protein synthesis inhibition counterscreen; max response, %; actives 12% (n = 300,000); in the data active = max response mostly above about 13%, no sharp cut-off; inactive = mostly below about 14%; note: read at 38.3 µM for the half of the compounds with a filed dose; 0% is about no effect
Lassa entry inh: blocks Lassa virus binding to or entry into cells. Lassa virus pseudotype entry inhibition, cell reporter. Potency, µM (series often up to 37.9 µM), inactives show at the top dose activity change, negative = inhibition, most hits filed as inhibitors. actives 1.2% (n = 300,000). AID 540256; calls by dose curve; tested in HEK293 cells; note: potency is the fitted concentration of half-maximal effect; % is set by controls: 0 for no effect and ±100 for the full control effect; nearly all actives have a fitted effect of over 50% in size
HCV inhibitor: inhibitors of hepatitis C virus infection; AID 651820; Huh7.5.1 HCVcc-Cre infection, luciferase reporter, 44 h; actives 3.4% (n = 340,000); Potency, µM (highest dose often 41.8 µM), without a hit: at the highest dose activity change, negative = inhibition, usual class: inhibitors; active = well fitted inhibition curve with a large enough effect; inconclusive = small, poorly fitted or top-dose-only effect, or another doubt; inactive = no such curve, though single readings can be large or run the other way; note: potency is the fitted concentration of half-maximal effect; % is set by controls: 0 for no effect and ±100 for the full control effect
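After 44 h co-culture of compound, cells and HCVcc-Cre (~0.5 moi), substrate is added for 15 min at room temperature and luciferase measured over 15 sec. Cells were seeded at 1,000/well and pre-cultured 4 h.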
MARV entry inh: Marburg virus entry inhibition | Marburg virus pseudotyped entry inhibition, cell reporter | Potency, µM (doses to about 37.8 µM), inactives show at the highest dose activity change, negative = inhibition, actives largely listed as inhibitors | actives 1.8% (n = 300,000) | AID 540276; calls by dose curve; tested in HEK293 cells; note: potency is the fitted concentration of half-maximal effect; % is set by controls: 0 for no effect and ±100 for the full control effect
CHX counter-2: affects protein synthesis reporter in cycloheximide counter-screen. Cycloheximide counterscreen, protein synthesis reporter, Shiga toxin assay. Potency, µM (series often up to 38.3 µM), for the others: at the top dose activity (activation), actives largely listed as activators. actives 3% (n = 510). shares compounds with Shiga inhibitor; calls by dose curve; note: potency is the fitted concentration of half-maximal effect; 0% is about no effect
* hit, by the source's call; u = inconclusive; x = not tested or not shown; + = active, no number; [ ] = remark or other dose. A selection: hits, their analogues and other compounds. The true share with any hit is near 13%.

SMILES	FMDV inh	Shiga inhibitor	CHX counter-1	Lassa entry inh	HCV inhibitor	MARV entry inh	CHX counter-2
Cc1ccc2c(c1)c1c3n2CCN(C(=O)CN2CCN(C)CC2)C3CCC1 (configuration not stated)	3.4%	-0.5	-4.1	u	u	u	x
COc1ccc(CNC(=O)C2CCCCN2S(=O)(=O)c2ccc(F)cc2)cc1 (configuration not stated)	-6.5%	x	x	u	x	x	x
COc1ccccc1NC(=O)c1ccc[n+]([O-])c1	-9.7%	6.8	-3.3	x	16.1%	x	x
COc1ccc(NC(=O)NNC(=O)COc2ccc([N+](=O)[O-])c(C)c2)cc1OC	-4.7%	-42.2	-1.9	-1.9%	3.0%	u	x
Cc1ccc(S(=O)(=O)NC2CCCCC2)cc1C(=O)N1CCC(C(N)=O)CC1	6.4%	x	x	x	3.2%	x	x
O=C(NCC(=O)N1CCN(c2ccccn2)CC1)c1ccc(Br)o1	22.9%	35.8*	9.5	14.8%[46.1 µM]	8.0%	-2.6%[46.1 µM]	-2.9%
O=C(NNC(=S)NCc1ccccc1)c1ccc(Br)o1	18.2%	18.6	-3.9	x	-1.8%	x	x
COc1ccc(-c2nnc3sc(-c4ccccc4OC)nn23)cc1	12.3%	86.7*	1.4	-2.0%	3.3%	-0.2%	-2.4%
Cc1ccc(NC(=O)c2cccc(N3C(=O)C4C5C=CC(C5)C4C3=O)c2)cc1C (configuration not stated)	0.0%	17.5*	6.4	x	-25.2%	x	3.0%
O=C(NNC(=O)c1nc(Cl)ccc1Cl)c1ccc(F)cc1	-11.4%	24.0*	-1.9	x	10.6%	x	0.1%
CCc1ccc(C(O)c2ncc(-c3ccc(C(F)(F)F)cc3)[nH]2)cc1 (configuration not stated)	-5.6%	x	x	x	x	x	x
COc1c(Cl)cnn(-c2ccccc2)c1=O	-17.4%	-6.3	0.8	u	u	u	x
Cc1cccn2cc(-c3cccc(S(=O)(=O)N4CC(C)OC(C)C4)c3)nc12 (configuration not stated)	3.5%	28.0*	-1.5	x	21.9%	x	-1.2%
COc1ccc(CCNC(=O)Cn2nc(C)n3nc(-c4ccccc4)cc3c2=O)cc1OC	-5.0%	9.7	-1.6	-0.3%[46.1 µM]	-19.6%	-20.0%[46.1 µM]	x
COc1ccc(S(=O)(=O)Nc2c(C(=O)O)[nH]c3ccccc23)cc1OC	27.9%	29.8*	16.3	1.7%	10.3%	27.2%	5.4%
Cc1csc(NC(=O)c2cc(-c3ccncc3)nc3ccccc23)n1	-22.3%	-3.6	1.8	-1.8%	u	u	x
O=C(NCc1ccccc1)C(=O)NCC1COc2ccccc2O1 (configuration not stated)	-14.1%	3.5	-2.5	u	u	-21.7%[46.1 µM]	x
O=C(CSc1nnnn1-c1ccccc1)N1CCNC1=O	1.9%	22.5	7.2	x	13.2%	x	x
Cc1ccc2cc3cc(C(=O)N4CCN(c5ccccc5)CC4)oc3nc2c1	-3.1%	x	x	25.3%[46.1 µM]	x	x	x
COc1ccc(C(=O)CC(=O)C(=O)Nc2ccc(C)cc2Cl)cc1	-16.6%	21.8*	8.5	u	10µM*	u	-1.9%
O=C(Nc1ccccc1)c1ccc(S(=O)(=O)N2CCOCC2)cc1	0.0%	53.2*	5.1	1.7%	8.2%	9.9%	3.7%
CCSc1nnc(NC(=O)[C@@H](NC(=O)c2ccc(C(C)(C)C)cc2)C(C)C)s1	-24.0%	33.5*	7.6	-4.2%	20.5%	-2.1%	0.0%
CCC1CCCCN1C(=O)c1nn(-c2ccc(OC)cc2)c(=O)c2c1c1ccccc1n2C (configuration not stated)	-25.5%	x	x	-3.5%[46.1 µM]	x	1.5%[46.1 µM]	x
CC1(C)Cc2c(cnn2-c2ccccc2)C(NC(=O)CCN2CCCCO2)C1 (configuration not stated)	-1.9%	25.8*	4.2	x	13.3%	x	1.0%
CCN(CC(=O)Nc1ccc2c(c1)OCCO2)C(=O)c1ccc(CS(C)(=O)=O)cc1	14.4%	x	x	-3.8%[46.1 µM]	-0.6%	20.6%[46.1 µM]	x
SMILES	FMDV inh	Shiga inhibitor	CHX counter-1	Lassa entry inh	HCV inhibitor	MARV entry inh	CHX counter-2
Cn1c(=O)c2ncn(CC(=O)NCCOc3ccccc3)c2n(C)c1=O	-16.3%	26.8*	4.5	3.6%	13.4%	15.0%	0.3%
COC(=O)c1ccc(-c2noc(CN(C)Cc3ccncc3C)n2)cc1	3.1%	40.2*	2.5	x	15.7%	x	0.4%
COc1ccc(NC(=O)c2c(Cl)n(C)c3ccccc23)cc1	-5.7%	40.3*	10.8	-19.0%	u	u	12.6µM*
CCn1c(P(C)(=O)O)nc2cc(NC(=O)c3ccccc3F)ccc21	9.6%	32.2*	6.8	18.6%	20.6%	12.5%[46.1 µM]	-0.7%
COc1ccc(N2CCN(Cc3csc(C)c3-c3ccc(C)cc3)CC2)cc1	u	39.8*	-3.1	u	u	u	-2.5%
Cc1cc(OCC(=O)N(Cc2ccco2)C2CCS(=O)(=O)C2)ccc1Cl (configuration not stated)	-24.2%	-5.8	1.1	19.9%[46.1 µM]	-10.5%	-1.7%[46.1 µM]	x
COC(=O)N1CCN(c2ccc(Cl)c(Cl)c2)CC1	u	-7.8	6.2	u	0.4%	u	x
O=C(O)C1CCN(C(=O)CSc2nc3ccccc3s2)CC1	-6.8%	-10.8	-10.7	-1.1%	24.4%	5.1%[46.1 µM]	x
O=C(COc1ccccc1Br)N1CCNC1=O	-12.2%	x	x	x	10.9%	x	x
COc1cc(/C=C(\C#N)c2nc3ccccc3[nH]2)cc(OC)c1O	3.8%	63.7*	9.1	2.1%[46.1 µM]	u	-20.2%[46.1 µM]	u
CNC(=S)N=Nc1c(O)[nH]c2ccc(C(C)C)cc12	-3.4%	-2.8	-2.9	u	u	u	x
CC(C)OCC(O)CSc1ccccn1 (configuration not stated)	13.8%	1.7	5.8	2.2%	14.3%	16.9%	x
Nc1ccc2nn(-c3cccc4ccccc34)nc2c1	-25.6%	49.0*	2.2	-9.7%	9.5%	u	3.1%
CCCOP(=O)(OCCC)c1nc(-c2ccccc2)oc1NCc1ccccc1	-1.9%	20.3*	4.0	u	u	u	0.9%
Cc1ccc(C2(O)CN(c3ccccc3C)C3=[N+]2CCS3)cc1 (configuration not stated)	-22.1%	48.2*	-2.7	11.9%	-24.7%	-13.9%	-1.3%
O=C(Nc1ccc(/C=C/c2nc3ccccc3o2)cc1)c1ccc(F)cc1	27.0%	36.7*	9.3	-4.4%	u	2.0%	2.25µM*
N#Cc1cc2c(nc1SCC(=O)Nc1cc(Cl)ccc1Cl)C1CCN2CC1	u	48.3*	-2.3	u	u	-23.3%	u
COc1cc(-n2nnnc2SC)c(OC)cc1Cl	2.3%	47.2*	9.6	x	5.9%	x	-1.2%
COc1ccc(NC(=O)CSc2nccn2-c2cccc(OC)c2)cc1	-29.3%	39.8*	0.5	u	4.5%	u	1.9%
O=C(O)c1ccccc1C(=O)c1ccc(Cl)cc1	-12.7%	-3.6	-1.5	x	39.0%	x	x
COc1ccc(OC)c(NC(=O)c2cnn(-c3ccc(C)cc3)c2C2CCNCC2)c1	-2.2%	x	x	7.3%[46.1 µM]	x	x	x
C=C1C(O)C2OC3(CCC(/C=C/C(C)C4CC(C)=CC5(OC(CC(C)(O)C(=O)O)CCC5O)O4)O3)CCC2OC1C(O)CC(C)C1OC2(CCCCO2)CCC1C (configuration not stated)	x	+	-3.4	x	x	x	3.5%
